Read-outs that look alike come from different tables or passages of the source.
Legend:
DCAMKL2 = test system: T1, DCAMKL2; conditions: concentration: 1 μM,replicates: in singlicate; n = 1
T1 construct: gene DCLK2

DCAMKL3 = test system: T2, DCAMKL3; conditions: concentration: 1 μM,replicates: in singlicate; n = 1
T2 construct: gene DCLK3

DDR1 = conditions: concentration: 1 μM,replicates: in singlicate; n = 1
DDR2 = conditions: concentration: 1 μM,replicates: in singlicate; n = 1
DLK = test system: T3, DLK; conditions: concentration: 1 μM,replicates: in singlicate; n = 1
T3 construct: gene MAP3K12

DMPK2 = test system: T4, DMPK2; conditions: concentration: 1 μM,replicates: in singlicate; n = 1
T4 construct: gene CDC42BPG

DMPK = conditions: concentration: 1 μM,replicates: in singlicate; n = 1
DRAK1 = test system: T5, DRAK1; conditions: concentration: 1 μM,replicates: in singlicate; n = 1
T5 construct: gene STK17A

DRAK2 = test system: T6, DRAK2; conditions: n = 1
T6 construct: gene STK17B

DYRK1A = conditions: concentration: 1 μM,replicates: in singlicate; n = 1
[1] = concentration: 1 μM,replicates: in singlicate
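Also: KINOMEscan kinase panel screen.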

| Compound | %Inh (DCAMKL2) [%] | %Inh (DCAMKL3) [%] | %Inh (DDR1) [%] | %Inh (DDR2) [%] | %Inh (DLK) [%] | %Inh (DMPK2) [%] | %Inh (DMPK) [%] | %Inh (DRAK1) [%] | %Inh (DRAK2; [1]) [%] | %Inh (DYRK1A) [%] | %Inh (DRAK2; 1 µM) [%] |
| --- | --- | --- | --- | --- | --- | --- | --- | --- | --- | --- | --- |
| C[C@@H](Oc1cc(-n2cnc3cc(-c4cnn(C)c4)ccc32)sc1C(N)=O)c1ccccc1Cl [GSK580432] | 10 | 0 | 42 | 3 | 29 | 1 | 45 | 6 | 15 | 18 | – |
| Cn1ccc2ncnc(Oc3ccc(NC(=O)Nc4cccc(C(F)(F)F)c4)c(Cl)c3)c21 | 0 | 7 | 99.9 | 99.9 | 0 | 0 | 0 | 0 | 0 | 0 | – |
| COc1cc(Nc2nccc(N3CCC(NC(=O)c4cccc(C#N)c4)C3)n2)cc(OC)c1OC (stereo not shown) [GSK1379751] | 0 | 0 | 0 | 24 | 30 | 1 | 0 | 20 | 4 | 0 | – |
| Cc1nnc(-c2ccc3occ(-c4ccc(S(C)=O)cc4)c3n2)o1 (stereo not shown) | 0 | 0 | 0 | 1 | 0 | 0 | 0 | 0 | 0 | 0 | – |
| CS(=O)(=O)Nc1ccc(-c2ccnc3[nH]ccc23)cc1 [GSK993273] | 0 | 0 | 0 | 0 | 83 | 13 | 51 | 99.2 | 20 | 88 | – |
| Cn1cc(-c2cccc3c(N)c(C(N)=O)nnc23)cn1 | 13 | 23 | 0 | 0 | 27 | 7 | 0 | 79 | 12 | 56 | – |
| Cl.Cl.NC[C@H](CC1CCCCC1)NC(=O)c1ccc(-c2ccnc3[nH]ccc23)s1 [GSK1581428] | 17 | 0 | 0 | 8 | 85 | 100 | 99.7 | 94.9 | 0 | 54 | – |
| O=C(NCC1CC1)c1ccc(-c2cc(C(=O)NC3CC3)ccc2F)cc1 [GW810445] | 22 | 0 | 0 | 35 | 12 | 0 | 0 | 0 | 0 | 0 | – |
| CNC(=O)c1ccccc1Nc1nc(Nc2cccc(CS(C)(=O)=O)c2)ncc1C.O=CO [GSK1520489] | 15 | 0 | 99.9 | 95.9 | 96.6 | 0 | 0 | 91.6 | 5 | 95.6 | – |
| O=C(Nc1cccc(C(F)(F)F)c1)c1cccc(Oc2ccc3nccn3n2)c1 | 6 | 9 | 97.1 | 95.9 | 0 | 1 | 13 | 0 | 0 | 5 | – |
| CC(=O)Nc1ccc(-c2cc3ncnc(SCC(=O)O)c3s2)cc1 | 24 | 12 | 0 | 10 | 2 | 0 | 7 | 97.9 | – | 66 | 100 |
| Cc1cccc2c(-c3ccncc3)c(-c3ccc(F)cc3)nn12.Cl [GW461487] | 0 | 0 | 54 | 41 | 27 | 43 | 0 | 7 | 0 | 10 | – |
| Cn1ccc2ncnc(Oc3ccc(NC(=O)Nc4cnn(C(C)(C)C)c4)c(Cl)c3)c21 | 5 | 2 | 100 | 100 | 0 | 0 | 15 | 0 | 3 | 11 | – |
| COc1cc2c(Nc3ccc(NC(=O)c4ccccc4)cc3)ncnc2cc1OCCCN1CCOCC1 [GSK301329] | 26 | 0 | 0 | 0 | 89 | 0 | 0 | 0 | 0 | 25 | – |
| Cc1n[nH]c2cc(Nc3ccnc(Nc4cccc(CN5CCOCC5)c4)n3)ccc12 [GW682569] | 0 | 0 | 70 | 55 | 52 | 0 | 0 | 53 | 16 | 2 | – |
| Cn1ccc2ncnc(Oc3ccc(NC(=O)Nc4cc(C(C)(C)C)on4)c(Cl)c3)c21 | 15 | 0 | 100 | 99.4 | 0 | 6 | 0 | 11 | 35 | 26 | – |

Reference: article PMC5540273 (PLoS ONE, 2017)
